Bioassay records (PubChem BioAssay)
LmPK inhibitor: LmPK (Leishmania mexicana) enzyme inhibition | Potency, µM (titrated, usually from 57.5 µM), inactives show top-dose activity change, negative = inhibition, usual class: inhibitors | purified LmPK, Kinase-Glo ATP luminescence, 1 h | Q27686 | AID 1721 | hit rate 0.37% among 290,000; active = well fitted curve in the direction sought with a large enough effect; inconclusive = small, poorly fitted or top-dose-only effect, or another doubt; inactive = no such curve, though single readings can be large; an effect the other way counts as inactive or inconclusive; also: potency is read from the fitted curve at half-maximal effect; % is scaled to controls: 0 for no effect and ±100 for the full control effect
Target sequence (Q27686 whole entry, looked up): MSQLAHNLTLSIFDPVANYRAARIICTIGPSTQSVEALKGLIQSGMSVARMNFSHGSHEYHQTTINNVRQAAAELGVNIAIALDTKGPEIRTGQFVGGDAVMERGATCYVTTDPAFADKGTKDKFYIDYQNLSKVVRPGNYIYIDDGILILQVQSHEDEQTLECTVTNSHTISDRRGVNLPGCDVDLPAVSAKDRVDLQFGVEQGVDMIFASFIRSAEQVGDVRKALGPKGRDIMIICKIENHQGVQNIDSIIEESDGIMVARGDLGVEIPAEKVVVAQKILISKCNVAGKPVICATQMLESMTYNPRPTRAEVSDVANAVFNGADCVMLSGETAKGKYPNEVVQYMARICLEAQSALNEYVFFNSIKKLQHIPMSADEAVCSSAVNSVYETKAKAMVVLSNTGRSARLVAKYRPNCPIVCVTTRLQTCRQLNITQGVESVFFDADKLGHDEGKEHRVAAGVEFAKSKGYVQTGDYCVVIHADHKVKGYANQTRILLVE
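Pyruvate kinase activity monitored as ATP production (luciferase luminescence). Conditions: 0.1 nM enzyme, 0.5 mM PEP, 0.1 mM ADP, 1 h, RT; normalized against uninhibited and no-enzyme wells.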
RE007 growth inh: less growth of the S. pombe RE007 Vpr strain. S. pombe RE007 Vpr strain, BacTiter-Glo ATP luminescence, 24 h. Potency, µM (top dose mostly 92.2 µM), for the others: top-dose activity change, negative = less growth, usual class: inhibitors. hit rate 0.21% among 360,000; active = well fitted falling curve with a large enough effect; inconclusive = small, poorly fitted or top-dose-only effect; inactive = no such curve, though single readings can be large or run the other way; also: potency is read from the fitted curve at half-maximal effect; % is scaled to controls: 0 for no effect and ±100 for the full control effect; nearly all actives have a fitted effect of over 50% in size
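Fission yeast RE007 carrying one integrated HIV-1 vpr copy, seeded at OD 0.01 in PMG+AL medium with 23 nL pinned compound. Grown 24 h at 30 degrees; viability read by BacTiter-Glo luminescence after 5 min.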
Tb PYK inh: inhibitors of Trypanosoma brucei pyruvate kinase; Potency, µM (top dose mostly 76.8 µM), for the others: top-dose activity, negative = inhibition, actives largely listed as inhibitors; TbPYK enzyme, Kinase-Glo Plus ATP luminescence, 45 min; hit rate 0.12% among 410,000; Q57TT1; active = well fitted curve in the direction sought with a large enough effect; inconclusive = small, poorly fitted or top-dose-only effect, or another doubt; inactive = no such curve, though single readings can be large; an effect the other way counts as inactive or inconclusive; also: potency is read from the fitted curve at half-maximal effect; % is scaled to controls: 0 for no effect and ±100 for the full control effect; nearly all actives have a fitted effect of over 50% in size
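Activity of T. brucei pyruvate kinase was followed by Kinase-Glo Plus luminescence after the enzyme reacted 45 min at room temperature with 130 uM ADP (final) and substrate. Test compounds were added before ADP at multiple concentrations.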
NS1 inh: inhibitors of influenza NS1 protein function. hit rate 0.4% among 270,000. Potency, µM (series often up to 46.1 µM), inactives show top-dose activity, positive = more growth. AID 2326; also: potency is read from the fitted curve at half-maximal effect; actives are rising curves; nearly all actives have a fitted effect of over 50% in size
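Recovery from NS1-induced slow growth read by OD600 in budding yeast switched to galactose assay medium (pH 6.0, -URA) at 1:100 dilution. Compound 23 nl per well; the matching strain lacking NS1 serves as control.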
NS1 inh valid: validation of influenza NS1 protein function inhibitors; shares compounds with NS1 inh; influenza NS1 function cell assay, 15-point titration; activity change, negative = inhibition, % at 32.9 µM; 1,400 tested, under 10 active; AID 492980; also: 0% is about no effect
An asterisk follows results filed as active; ? = inconclusive; . = no result given; ! = a repeat was not active; [ ] = dose if it differs, or a comment. The list is not random: actives were taken first. Their share in the collection is about 0.77%. Unless noted, calls follow the shape of the full dose curve.

SMILES	LmPK inhibitor	RE007 growth inh	Tb PYK inh	NS1 inh	NS1 inh valid
Cn1c(=O)c(C(=O)NNC(=O)c2ccccc2Cl)c(O)c2ccccc21	-1%	-25%	-22%	-50%	.
COc1ccc(-c2nc3sc(CCNC(=O)c4ccco4)c(C)n3n2)cc1	.	.	-4%	.	.
O=C1c2cccc3c(N4CCOCC4)c([N+](=O)[O-])cc(c23)C(=O)N1c1cccc2ccccc12	0%	2%	-7%	?	-2
Cc1nnc(SCC(=O)Nc2nc3c(s2)CC(C)CC3)s1 (stereo unspecified)	1%	11%	3%	?	15
CCCOC(c1ccccc1)(c1ccccc1)C(Oc1nc(C)cc(C)n1)C(=O)O (stereo unspecified)	3%	0%	5%	?	.
CCC(=O)Nc1ccccc1N1CCN(c2ccc(F)cc2)CC1	-2%	15%	-7%	9%	.
CC(C)NC[C@@H](O)c1ccc(O)c2ncccc12	.	.	.	-2%	.
Cc1oc(-c2ccccc2F)nc1CS(=O)CC(=O)NCc1cccs1 (stereo unspecified)	1%	-8%	-9%	11µM*	30
Cc1cc(OCc2ccc(C(=O)NN=C3CCCC3)cc2)ccc1Cl	-1%	?	-4%	14µM*	?
Cc1cc(NC(=O)CSc2nc3cc4c(cc3c(=O)n2CCc2ccccc2)OCO4)no1	2%	4%	-7%	13µM*	0
CCc1nnc(NS(=O)(=O)c2ccc(NC(=O)c3cc(Cl)ccc3Cl)cc2)s1	4%	8%	-4%	11%	.
O=C(OCc1ccccc1)c1cccnc1	.	.	4%	.	.
O=c1c(-c2cc(-c3ccc(F)cc3)nc3c2COc2ccc(Cl)cc2-3)coc2ccc(F)cc12	.	.	0%	.	.
Brc1cccc(C2Nc3cccc4cccc(c34)N2)c1	-10%	36%	-13%	3%	.
NNC(=O)CNC(c1ccccc1)c1cc(Br)ccc1NC(=O)CCN1CCOCC1 (stereo unspecified)	6%	12%	-7%	10µM*	?
COc1ccccc1-n1c(SCC(=O)N2CCOCC2)nc(O)cc1=O	-15%	5%	-3%	?	.
CCc1ccc(N2C(=O)Cc3c2nc(N)c(C#N)c3N)cc1	4%	-13%	-2%	16%	.
CC1(C)S[C@H]2C(NC(=O)[C@@H](N)c3ccc(O)cc3)C(=O)N2[C@@H]1C(=O)O (stereo partly specified)	.	.	2%	.	.
O=C(N/N=C/c1cc2ccccc2[nH]1)c1ccccc1Cl	11%	0%	-5%	?	-11
Cc1nn(CC(=O)Nc2ccc3c(c2)nc2n3CCOC2)c(=O)c2ccccc12	-1%	12%	12%	-1%	.
N=c1c(C(=O)NCc2ccco2)cc2c(=O)n3ccccc3nc2n1Cc1ccc(Cl)cc1	2%	-2%	2%	7.9µM*	-27
CC(C)NS(=O)(=O)c1ccc(OCC(=O)Nc2cccc(F)c2)cc1	12%	-18%	-1%	?	18
Cc1ccc(-n2c(SCC(=O)Nc3ccc4c5c(cccc35)CC4)nc(O)c(C)c2=O)cc1	0%	14%	6%	7.9µM*	38
NNC(=O)CNC(c1ccccc1)c1cc(Br)ccc1NC(=O)c1cccc(Cl)c1 (stereo unspecified)	3%	-5%	-4%	11µM*	15
COc1ccc2nc(SCC(=O)Nc3ccccc3)[nH]c2c1	7%	7%	-10%	?	-16
SMILES	LmPK inhibitor	RE007 growth inh	Tb PYK inh	NS1 inh	NS1 inh valid
CCCCc1nc2c(c3c1C[C@H](C)OC3)CN(S(=O)(=O)CCCC)CC2	0%[11.5 µM]	.	.	.	.
COC(=O)C1=C(C(=O)OC)[C@@H]2N(C)c3ccccc3[C@@]23C[C@@H](C(=O)OC)N(S(=O)(=O)c2ccc([N+](=O)[O-])cc2)C3=N1	4%[11.5 µM]	.	.	.	.
CCOc1ccc(-n2c(SC(C)C(=O)OC)nc3c([nH]c4ccccc43)c2=O)cc1 (stereo unspecified)	.	.	-6%	.	.
O=C(O)CC(CC(=O)Nc1ccc(-n2ccc(C(F)(F)F)n2)cc1)c1ccccc1 (stereo unspecified)	3%	10%	-11%	?	-5
C[C@H](/C=C/[C@H](C)C(C)(C)O)[C@H]1CC[C@H]2/C(=C/C=C3C[C@@H](O)C[C@H](O)C3)CCC[C@]12C	.	.	7%	.	.
CCCn1c(SCC(=O)Nc2sc(C)c(C)c2C#N)nnc1C(C)C	-5%	-5%	3%	8.9µM*	-20
O=C(Nc1nc2c(F)cccc2s1)c1ccc2c(c1)OCCO2	.	.	-2%	.	.
COc1ccc(-c2ccc(-c3nc4c(c(=O)[nH]c(=O)n4Cc4ccccc4)n3C)o2)c([N+](=O)[O-])c1	4%	0%	-3%	3.5µM*	-11
Cc1ccc(CNC(=O)c2ccc3c(c2)N(Cc2cccc(C)c2)C(=O)CS3)cc1	.	.	1%	.	.
CC[C@@H]1/C=C(\C)C[C@H](C)C[C@H](OC)[C@H]2O[C@@](O)(C(=O)C(=O)N3CCCC[C@H]3C(=O)O[C@H](/C(C)=C/[C@@H]3CC[C@H](Cl)[C@H](OC)C3)[C@H](C)[C@@H](O)CC1=O)[C@H](C)C[C@@H]2OC	.	.	-7%	.	.
O=C(Cc1cc(=O)[nH][nH]1)N/N=C/C=C/c1ccccc1	-2%	-15%	-2%	5µM*!	33
O=C1NC(=S)N(Cc2ccco2)C(=O)/C1=C\c1cccs1	17%[11.5 µM]	.	.	.	.
C=CCc1ccccc1OCCn1c(C2CC(=O)N(Cc3ccc(F)cc3)C2)nc2ccccc21 (stereo unspecified)	.	.	-2%	.	.
c1ccc(CCNC2=NCCS2)cc1	-6%	-18%	-1%	3%	.
COc1ccc(OCCC(=O)Nc2nccs2)cc1	0%	51%	-5%	-2%	.
Cc1ccc(C(=O)OC/C(O)=C(\C#N)c2nc3ccccc3[nH]2)cc1S(=O)(=O)N1CCOCC1	-3%	-12%	-1%	10µM*	18
COc1cccc(NC(=S)N2CCc3cc(OC)c(OC)cc3C2COc2ccc3c(C)cc(=O)oc3c2)c1 (stereo unspecified)	7%	-9%	-8%	8.9µM*	18
C=C(C)Cn1c(SCC(=O)Nc2cccc(C)c2)nc2sc3c(c2c1=O)CCCC3	.	.	0%	.	.
O=C(O)/C=C\c1ccc[c]([Sb])c1	.	.	.	5%	.
COc1ccc(OC)c(NC(=O)COc2ccc(S(=O)(=O)N3CCCC3)cc2)c1	1%	-11%	-8%	?	-8
COc1ccc(-c2ccc(SCc3ccccn3)nn2)cc1OC	2%	-9%	11%	.	.
CCOc1ccc(NC(=O)c2ccc(NC(=O)CCS(=O)(=O)c3cccs3)cc2)cc1	.	.	0%	.	.
CC(C)(C)NC(=O)Cn1nnnc1-c1nonc1N	-6%	26%	10%	?	19
O=C(O)CC/C(=C\c1cccc(NC(=O)c2ccccc2Cl)c1)c1nc2ccccc2s1	0%	-15%	-16%	?	-20
